From PubChem BioAssay (Tox21)
Inconclusive results are not listed. A call without a number means that no potency is given here. Active and inactive are the calls of the source. Calls follow the shape of the dose curve; as a rule, active = well fitted curve in the direction sought with a large enough effect in the repeat runs; inconclusive = weak or mixed curves; inactive = no such curve, though single readings can be large; an effect the other way counts as inactive or inconclusive.

Assays:
[1] = qHTS assay to identify small molecule antagonists of the retinoic acid receptor (RAR) signaling pathway (AID 1159552; also: nearly all actives have a fitted effect of over 50% in size)
How it was run: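 Overnight-plated C3RL4 reporter cells get compound, then retinol to 1 uM final; plates sit 6 hr at 37 C, 5% CO2. A luciferase reagent is added and light output recorded after 30 min at room temperature.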

[2] = qHTS assay to identify small molecule agonists of the retinoic acid receptor (RAR) signaling pathway (AID 1159553)
How it was run: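 Activation of retinol signaling was monitored via a RARE luciferase reporter in C3RL4 cells. After 6 hr compound treatment at 37 C, detection reagent was added for 30 min at room temperature before luminescence reading.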

[3] = qHTS assay to identify small molecule antagonists of the estrogen related receptor (ERR) signaling pathway from Tox21 library - cell viability counter screen (AID 1224834); also: nearly all actives have a fitted effect of over 30% in size
How it was run: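 CellTiter-Fluor fluorescence measured; ERR cells; 17.5 h compound incubation at 37 C; 30 min reagent step.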

SMILES | outcome [1] | Potency [2] | Potency [3]
C/C(=C(\CCO)SS/C(CCO)=C(\C)N(C=O)Cc1cnc(C)nc1N)N(C=O)Cc1cnc(C)nc1N | inactive | inactive | inactive
CC(C)=CCC/C(C)=C/C=N/O | inactive | inactive | inactive
CCN(CCCCOC(=O)c1ccc(OC)c(OC)c1)C(C)Cc1ccc(OC)cc1 (stereo not given) | inactive | inactive | inactive
Sc1nc(S)nc(S)n1 |  |  | inactive
CC(C)(C)N | inactive | inactive | inactive
O=C1C=CCCC1 | inactive | inactive | inactive
O=C(OC1C[C@H]2CC[C@@H](C1)[N+]21CCCC1)C(O)(c1ccccc1)c1ccccc1 (stereo not given in full) | inactive | inactive | inactive
CC1(COc2ccc(CC3SC(=O)NC3=O)cc2)CCCCC1 (stereo not given) |  |  | inactive
